HT1080NT lethal = qHTS for induction of synthetic lethality in tumor cells producing 2HG: qHTS for the HT-1080-NT fibrosarcoma cell line; AID 686970, 2013; HT-1080-NT fibrosarcoma viability, CellTiter-Glo ATP luminescence, 48 h; 1.6% of 360,000 active; Potency, µM (titrated, usually from 46.1 µM), hits mostly cytotoxic;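 note: NT is the 2HG producing partner of a matched IDH1 knockdown line; nearly all actives have a fitted effect of over 55% in size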
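750 cells/well, RPMI + 5% FBS; 2 h settle, compound pin-transfer, 48 h at 37 degrees C. CellTiter-Glo 10 min RT, luminescence. Normalized to DMSO and media-only wells.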
HT1080 IDH1KD tx = qHTS for induction of synthetic lethality in tumor cells producing 2HG: qHTS for the HT-1080-IDH1KD cell line. HT-1080 IDH1 knockdown viability, ATP luminescence, 48 h. Potency, µM (series often up to 46.1 µM), actives largely listed as cytotoxic. 2% of 360,000 active
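IDH1KD HT-1080 cells, 750/well, RPMI + 5% FBS; compound pinned after 2 h settling; 48 h, 37 °C; CellTiter-Glo luminescence; % activity normalised to DMSO and no-cell wells; curves fitted, classed by r2 and efficacy.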
KB-3-1 cytotox = qHTS assay for MDR1-selective chemotherapeutics: Primary screen using the parental adenocarcinoma cell KB-3-1; KB-3-1 viability, CellTiter-Glo ATP luminescence, 72 h; Potency, µM (doses to about 46.1 µM), most hits filed as cytotoxic; 1.4% of 400,000 active; note: nearly all actives have a fitted effect of over 60% in size
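Cytotoxicity in the drug-sensitive parental line KB-3-1 was scored as loss of CellTiter-Glo luminescence following 72 h incubation with compound. Values come from curve fitting of normalized concentration-response data.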
KB-V1 cytotox = qHTS assay for MDR1-selective chemotherapeutics: Primary screen using the drug-selected MDR subline cells KB-V1. KB-V1 MDR cells viability, CellTiter-Glo, 72 h. AID 1347076, 2019. Potency, µM (highest dose often 46.1 µM), most hits filed as cytotoxic. 3.4% of 400,000 active; note: nearly all actives have a fitted effect of over 60% in size
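KB-V1 cells (P-gp-expressing MDR subline of KB-3-1) in phenol-red-free DMEM with 10% FBS were exposed to library compounds over a concentration series for 72 h at 37 degrees C. Viability read by CellTiter-Glo luminescence; concentration-effect curves fitted after normalization.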
SW480 rerep = A quantitative high throughput screen for small molecules that induce DNA re-replication in SW480 colon adenocarcinoma cells. SW480 DNA re-replication, Hoechst DNA content imaging, 48 h. 1.8% of 340,000 active. AID 624297, 2012. Potency, µM (highest dose often 46.1 µM), actives largely listed as activators; note: nearly all actives have a fitted effect of over 55% in size
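Image-based read-out: total Hoechst fluorescence of nuclei (405 nm excitation, 500-530 nm emission), with hits raising the fraction of high-intensity nuclei. SW480 colon cells incubated 48 hr with compounds at 37 C.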
MCF10A rerep = A quantitative high throughput screen for small molecules that induce DNA re-replication in MCF 10a normal breast cells; MCF 10A DNA re-replication, Hoechst nuclear intensity, 48 h; Potency, µM (doses to about 46.1 µM), most hits filed as activators; 2.9% of 350,000 active; AID 624296, 2012; note: nearly all actives have a fitted effect of over 50% in size
Hits are given with their value; - = inactive; ? = inconclusive; . = no result given; + = active, no number; [ ] = dose if it differs, or a comment. Most compounds without a hit are left out; they make up all but 8% or so of the library. Calls come from the whole dose curve; as a rule, active = well fitted curve in the direction sought with a large enough effect; inconclusive = small, poorly fitted or top-dose-only effect, or another doubt; inactive = no such curve, though single readings can be large; an effect the other way counts as inactive or inconclusive.

SMILES	HT1080NT lethal	HT1080 IDH1KD tx	KB-3-1 cytotox	KB-V1 cytotox	SW480 rerep	MCF10A rerep
COc1cc(C(C[N+](=O)[O-])c2c(N)n(C)c(=O)n(C)c2=O)ccc1O (stereo not drawn)	?	21µM	?	?	?	18µM
N#Cc1ccccc1OC1=NS(=O)(=O)c2ccccc21	.	.	-	-	.	.
CCCCn1c(NCc2ccccn2)nc2ccccc21	-	?	-	13µM	-	-
O=C(COC(=O)c1ccc(Br)o1)NCc1ccccc1Cl	-	-	-	-	-	-
Cc1ccc(CN2CCN(/N=C/c3ccc(C(=O)O)cc3)CC2)c(C)c1	-	-	-	-	-	-
CCOC(=O)Cn1nnnc1C(C(C)C)N(Cc1cccs1)Cc1cc2cc(C)ccc2[nH]c1=O (stereo not drawn)	-	-	?	11µM	-	?
Cc1ccc(N(CC(=O)Nc2cc(Cl)ccc2Oc2ccccc2)S(C)(=O)=O)cc1C	-	-	?	21µM	-	-
O=C1CSc2ccc(C(=O)N3CCN(c4ccccn4)CC3)cc2N1	-	-	-	-	-	-
CCC(CC)c1nc2cc(OC)c(OC)cc2c(=O)o1	-	-	-	-	-	-
CCC(c1nnnn1-c1ccc2c(c1)OCCO2)N1CCN(c2ccc(C)cc2)CC1 (stereo not drawn)	-	-	18µM	-	.	.
C=CCNC(=O)C1CC1(c1cccc(C)c1)c1cccc(C)c1 (stereo not drawn)	?	?	-	?	-	-
O=C(Nc1nc(-c2ccc(F)c(F)c2)cs1)c1ccc(OCC2CCCO2)cc1 (stereo not drawn)	?	?	?	?	-	-
O=C(NCCCc1ccccc1)c1cnc2n(c1=O)CCS2	-	-	-	15µM	-	-
Cc1ccc(OCCCN2C(=O)C(=O)c3cc(C)ccc32)cc1	-	-	?	-	23µM	21µM
CCC1=Nc2cc(C(=O)NCc3ccco3)ccc2Sc2ccccc21	2.6µM	5.8µM	2.6µM	?	8.2µM	4.1µM
Cc1cnc(C(=O)Nc2ccc(N3CCCCC3)cc2)cn1	-	-	-	-	-	-
O=[N+]([O-])c1ccc(N2CCN(Cc3ccccc3)CC2)c2c1no[n+]2[O-]	23µM	15µM	2.1µM	6.5µM	.	.
COc1ccc(CCNC(=S)NCc2ccc(Cl)c(Cl)c2)cc1OC	?	?	-	-	-	12.6µM
Cn1c(N)c(C(=O)COC(=O)CCCc2nc3ccccc3s2)c(=O)n(C)c1=O	-	-	-	-	-	-[9.22 µM]
O=C(COC(=O)/C=C/c1ccc(Cl)c(Cl)c1)NC1CCS(=O)(=O)C1 (stereo not drawn)	-	-	-	?	-	-
CS(=O)(=O)N(CC(=O)NCc1ccccc1Cl)C1CCCCC1	-	-	-	?	20.6µM	-
Cc1ccc(S(=O)(=O)Nc2cccc(-c3ccc4nncn4n3)c2)cc1	4.6µM	3.3µM	3.7µM	16µM	2.6µM	4.1µM
CCO[C@@H]1OC(C(=O)O)=C[C@H](c2ccccc2)[C@H]1CCCO	-	-	-	-	-	-
Cn1c(=O)c2nc(-c3ccccc3)c(-c3ccccc3)nc2n(C)c1=O	-	-	-	-	-	-
CCO[C@@H]1OC(C(=O)O)=C[C@H](c2ccc3c(c2)OCO3)[C@H]1CCCO	-	-	-	-	-	-
SMILES	HT1080NT lethal	HT1080 IDH1KD tx	KB-3-1 cytotox	KB-V1 cytotox	SW480 rerep	MCF10A rerep
CCCCCC(=O)N/N=C(\C)c1ccccn1	-	-	?	5.2µM	-	-
COc1ccc(-c2nc(SCC(=O)Nc3ccc4c(c3)OCCO4)c(-c3ccc(F)cc3)[nH]2)cc1	.	.	-	-	.	.
Cc1nonc1OCC(C)(COc1nonc1C)NC(=O)c1ccccc1	-	-	-	18.4µM	-	-
Cc1nn(C(C)(C)C)c(OC(=O)c2ccc3c(c2)OCO3)c1S(=O)(=O)c1ccccc1	21µM	?	-	-	?	?
COc1ccc(CCNC(=O)Nc2nc(C(N)C3CCCCC3)cs2)cc1OC (stereo not drawn)	?	?	?	-	.	.
CN1CCN(S(=O)(=O)c2cc(Cl)c(Cl)cc2Cl)CC1	-	-	-	?	-	-
Cc1ccccc1-n1c(SCC(=O)N2CCC(C(=O)O)CC2)nnc1-c1ccncc1	-	-	-	-	-	-
COc1cccc(-c2nc(CS(=O)(=O)CC(=O)Nc3ccccc3C)c(C)o2)c1	-	-	-	-	-	-
C1=C/C(=C2/C=Cc3ccccc32)c2ccccc2N1	.	.	4.6µM	2.3µM	.	.
CCCC(=O)N1CCN(c2ccc(NC(=O)c3ccc([N+](=O)[O-])o3)cc2Cl)CC1	16µM	?	?	?	-	1.8µM
O=C1/C(=C/c2ccccc2)CCC1C1CCCC1 (stereo not drawn)	-	-	-	-	-	-
O=C(c1cc(COc2ccc3ncccc3c2)on1)N1CCCC1	21µM	15µM	?	?	-	-
Clc1ccc2oc(-c3cccnc3NCc3ccccc3)nc2c1	-	-	-	-	?	16µM
O=C(/C=C/c1ccccn1)c1cc(Cl)cc(Cl)c1O	16µM	?	?	?	16µM	21µM
Cc1cc(=O)[nH]c2nnc(-c3ccc(Br)cc3)n12	-	-	-	-	-	-
O=C(Nc1ccc(F)cc1)Nc1sccc1-c1nc2ccccc2s1	16µM	18µM	-	-	-	?
Cc1c(/C=N/NC(=O)c2ccccc2O)c2ccccn2c1C(=O)c1ccc(F)cc1	?	?	?	?	-	6.5µM
O=C(NC1CCCCC1)C(c1ccccc1F)n1c(=O)c(-c2cc3ccccc3[nH]2)nc2ccccc21 (stereo not drawn)	-	?	?	?	.	.
COc1ccc(CN2CCc3c(c(=O)n4ncc(C(=O)N5CCN(c6ccc(F)cc6)CC5)c4n3C)C2)cc1	.	.	?	-	.	.
Cc1ccc(CN2CCN(Cc3cccn3-c3ccccn3)CC2CCO)cc1 (stereo not drawn)	-	-	-	-	-	-
O=C(CSc1nnnn1Cc1ccccc1)c1ccccc1F	-	-	-	-	-	-
COc1ccc(CC(=O)N2CCc3cc(OC)c(OC)cc3C2COc2ccc(F)cc2)cc1OC (stereo not drawn)	.	.	-	-	.	.
Cc1ccc(Nc2c(-c3ccc(C)cc3)nc3ccc(C)cn23)cc1	.	.	-	-	.	.
CCOc1ccc(C(=O)NC(=S)Nc2cccc(NC(=O)c3ccco3)c2)cc1[N+](=O)[O-]	-	-	18µM	?	-	?
CCOCCCn1c(SCC(=O)Nc2ccccc2)nc2ccccc2c1=O	-	-	-	-	-	-
Cn1c(=O)cc(SCC(=O)N2CCN(c3ccccc3F)CC2)c2ccccc21	.	.	-	-	.	.
